# Laboratory results taken from PubChem BioAssay (NCATS).
# “And” between values parts separate entries of the source, which are not always exact repeats. Equal entries are not always repeated. Inconclusive results are not listed. A call without a number means that no potency is given here. The source made the active and inactive calls. Unless noted, calls come from the whole dose curve; as a rule, active = well fitted inhibition curve with a large enough effect; inconclusive = small, poorly fitted or top-dose-only effect; inactive = flat fitted curve, though single readings scatter.
# Experiments:
# [1] = target: Vitamin D3 receptor (Homo sapiens) (UniProt P11473); experiment: qHTS assay for small molecule antagonists of vitamin D receptor signaling (AID 588541; calls by dose curve;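 note: receptor activated by calcitriol during compound treatment; series mostly up to about 77 µM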)
# Outline: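 VDR-UAS-bla HEK293T cells (2000/well, 2% charcoal-stripped FBS) were treated with titrated compounds plus 1-alpha,25-dihydroxyvitamin D3 (50 nM or 3 nM final) for 16 h at 37 C. CCF4 beta-lactamase fluorescence was read; Hill fits gave IC50.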
# [2] = target: Vitamin D3 receptor (Homo sapiens) (UniProt P11473); experiment: qHTS assay for small molecule agonists of vitamin D receptor signaling (AID 588543; calls by dose curve)
# Outline: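 β-lactamase reporter, VDR-UAS-bla HEK293T, agonist mode. Cells plated 5 h at 37 °C, compound titration 16 h at 37 °C, CCF4 dye 2 h RT, ratio 460/530 nm. Hill fit → EC50, efficacy vs 50 nM 1α,25-(OH)2D3.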
# [3] = qHTS assay for small molecule agonists of retinoid X receptor alpha signaling (AID 588544; calls by dose curve); details: HEK293T RXRa-UAS-bla, beta-lactamase reporter, 18 h; 530 nm emission
# [4] = target: Retinoic acid receptor RXR-alpha (Homo sapiens) (UniProt P19793); experiment: as above
# [5] = target: Thyroid hormone receptor beta (Homo sapiens) (UniProt P10828); experiment: qHTS assay for small molecule agonists of thyroid hormone receptor beta signaling (AID 588545; calls by dose curve)
# Outline: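 Agonist-mode beta-lactamase reporter assay, HEK 293 cells, 2% charcoal/dextran FBS; cells plated 4 hrs, compound 18 hrs at 37 C, CCF4 2 hrs RT. Normalized to 10 nM T3 (100%) and DMSO (0%); Hill fit gives EC50, efficacy.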
# [6] = qHTS assay for small molecule antagonists of retinoid X receptor alpha signaling (AID 588546; active = well fitted inhibition curve with a large enough effect in the signal ratio, with a control signal flat, not every such curve was filed as active; the % refers to the signal ratio; note: potency is the fitted concentration of half-maximal effect;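 for max response: cells stimulated with 9-cis-retinoic acid as agonist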); details: HEK293T RXRa-UAS-bla, beta-lactamase ratio, antagonist mode; measured here: W530 green channel, cytotoxicity proxy
# Outline: (§1)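 Beta-lactamase reporter inhibition, read as CCF4 fluorescence ratio (ex 405, em 460/530 nm) after 2 h at RT. HEK293T UAS-bla cells, 2500/well, were stimulated with 9-cis-RA at 500 or 100 nM final alongside test compound for 18 h at 37 C.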
# [7] = target: Retinoic acid receptor RXR-alpha (Homo sapiens) (UniProt P19793); experiment: as above; details: HEK293T RXRa-UAS-bla, beta-lactamase ratio, antagonist mode
# Outline: as §1
# [8] = target: Thyroid hormone receptor beta (Homo sapiens) (UniProt P10828); experiment: qHTS assay for small molecule antagonists of thyroid hormone receptor beta signaling (AID 588547; active = well fitted inhibition curve with a large enough effect in the signal ratio, with a control signal flat, not every such curve was filed as active; the % refers to the signal ratio; note: potency is the fitted concentration of half-maximal effect;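 for activity change % (negative = inhibition): cells stimulated with 0.4 nM T3 agonist during compound exposure; series mostly up to about 77 µM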); details: TR-UAS-bla HEK293, beta-lactamase ratio, antagonist mode, 18 h
# Outline: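 TR-UAS-bla GripTite HEK293 cells in 2% charcoal/dextran FBS medium were preincubated 4 h at 37 C, given compound (0.59 nM to 92 uM) plus 0.4 nM T3 (final) for 18 h, then CCF4 for 2 h at RT; Hill fit gave IC50.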
# [9] = target: Voltage-gated inwardly rectifying potassium channel KCNH2 (Homo sapiens) (UniProt Q12809); experiment: qHTS Assay for Small Molecule Inhibitors of the Human hERG Channel Activity (AID 588834);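 note: lower thallium flux fluorescence means stronger hERG block; nearly all actives have a fitted effect of over 50% in size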; note: potency is the fitted concentration of half-maximal effect
# Outline: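 Concentration-response qHTS measuring drop in thallium-sensitive dye signal. U2OS cells carrying BacMam hERG; compound exposure ~10 min, then stimulation buffer and 2 min read at 1 sec intervals.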
# [10] = target: Luciferin 4-monooxygenase (Photinus pyralis) (UniProt P08659); experiment: Biochemical firefly luciferase enzyme assay for NPC (AID 624030);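 note: purified P. pyralis luciferase at 10 nM with luciferin and ATP substrate; series mostly up to about 59 µM; nearly all actives have a fitted effect of over 70% in size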
# Outline: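 Counter-screen for direct inhibition of the luciferase enzyme by approved-drug library compounds, run at 10 nM enzyme in 50 mM Tris acetate (final). Luminescence was read within 5 min of enzyme-buffer addition and normalized to PTC124 versus DMSO (0%).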
# Voltage-gated inwardly rectifying potassium channel KCNH2 (Homo sapiens), sequence (Q12809 whole entry, looked up): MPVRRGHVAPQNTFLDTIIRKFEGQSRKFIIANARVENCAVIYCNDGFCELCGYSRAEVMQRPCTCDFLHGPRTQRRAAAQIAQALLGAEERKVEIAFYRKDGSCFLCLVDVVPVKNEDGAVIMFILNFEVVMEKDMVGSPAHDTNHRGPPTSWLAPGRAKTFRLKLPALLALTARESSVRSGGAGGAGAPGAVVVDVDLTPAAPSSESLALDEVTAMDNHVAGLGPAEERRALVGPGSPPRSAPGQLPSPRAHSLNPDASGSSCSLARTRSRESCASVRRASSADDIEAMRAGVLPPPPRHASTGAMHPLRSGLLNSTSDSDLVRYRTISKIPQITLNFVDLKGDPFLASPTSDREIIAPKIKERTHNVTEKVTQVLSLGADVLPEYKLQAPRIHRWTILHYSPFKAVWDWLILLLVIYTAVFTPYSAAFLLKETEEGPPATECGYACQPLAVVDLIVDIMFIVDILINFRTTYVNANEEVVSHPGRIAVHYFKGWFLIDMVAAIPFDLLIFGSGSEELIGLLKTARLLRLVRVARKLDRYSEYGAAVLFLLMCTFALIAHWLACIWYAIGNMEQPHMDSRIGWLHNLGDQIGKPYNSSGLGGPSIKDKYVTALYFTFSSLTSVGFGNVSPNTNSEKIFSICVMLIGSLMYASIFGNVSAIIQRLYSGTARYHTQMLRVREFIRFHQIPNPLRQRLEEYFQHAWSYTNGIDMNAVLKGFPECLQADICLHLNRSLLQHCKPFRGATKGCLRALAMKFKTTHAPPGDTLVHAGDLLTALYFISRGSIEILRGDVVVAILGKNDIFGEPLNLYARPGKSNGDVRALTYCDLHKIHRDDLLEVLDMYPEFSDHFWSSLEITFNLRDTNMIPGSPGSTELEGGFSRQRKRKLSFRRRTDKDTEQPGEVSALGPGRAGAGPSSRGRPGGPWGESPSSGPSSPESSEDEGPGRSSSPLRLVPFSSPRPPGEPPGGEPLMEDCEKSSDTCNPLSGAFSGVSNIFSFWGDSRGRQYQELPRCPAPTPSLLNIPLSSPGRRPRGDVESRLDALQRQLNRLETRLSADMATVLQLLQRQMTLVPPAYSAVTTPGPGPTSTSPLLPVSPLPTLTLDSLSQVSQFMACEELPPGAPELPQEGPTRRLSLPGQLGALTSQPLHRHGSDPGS
# Retinoic acid receptor RXR-alpha (Homo sapiens), sequence (P19793 whole entry, looked up): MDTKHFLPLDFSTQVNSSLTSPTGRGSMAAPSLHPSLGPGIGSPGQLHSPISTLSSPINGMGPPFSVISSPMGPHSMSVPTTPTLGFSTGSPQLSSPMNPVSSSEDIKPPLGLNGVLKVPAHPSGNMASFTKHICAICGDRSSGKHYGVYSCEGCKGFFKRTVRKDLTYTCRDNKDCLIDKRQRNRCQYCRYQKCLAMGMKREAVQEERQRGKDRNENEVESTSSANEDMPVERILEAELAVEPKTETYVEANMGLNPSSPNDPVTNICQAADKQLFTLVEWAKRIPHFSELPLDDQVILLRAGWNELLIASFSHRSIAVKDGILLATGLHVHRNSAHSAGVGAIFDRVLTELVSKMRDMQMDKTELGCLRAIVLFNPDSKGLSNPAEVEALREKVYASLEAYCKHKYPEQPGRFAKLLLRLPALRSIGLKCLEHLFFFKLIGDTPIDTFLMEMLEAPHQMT
# Luciferin 4-monooxygenase (Photinus pyralis), sequence (P08659 whole entry, looked up): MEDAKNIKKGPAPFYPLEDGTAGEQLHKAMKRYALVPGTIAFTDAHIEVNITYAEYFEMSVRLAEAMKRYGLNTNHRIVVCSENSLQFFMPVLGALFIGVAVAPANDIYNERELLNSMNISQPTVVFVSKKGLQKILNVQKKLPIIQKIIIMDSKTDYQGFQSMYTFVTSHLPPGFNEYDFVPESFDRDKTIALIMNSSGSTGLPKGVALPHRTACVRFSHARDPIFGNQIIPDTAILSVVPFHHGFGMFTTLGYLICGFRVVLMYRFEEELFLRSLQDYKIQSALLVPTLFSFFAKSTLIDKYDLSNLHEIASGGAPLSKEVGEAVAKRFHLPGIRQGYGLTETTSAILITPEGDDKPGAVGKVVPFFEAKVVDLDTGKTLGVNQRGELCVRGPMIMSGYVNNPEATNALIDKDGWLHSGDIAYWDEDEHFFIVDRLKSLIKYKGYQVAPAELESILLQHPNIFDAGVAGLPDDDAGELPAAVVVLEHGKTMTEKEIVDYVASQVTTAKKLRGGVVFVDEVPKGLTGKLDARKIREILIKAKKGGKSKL
# Thyroid hormone receptor beta (Homo sapiens), sequence (P10828 whole entry, looked up): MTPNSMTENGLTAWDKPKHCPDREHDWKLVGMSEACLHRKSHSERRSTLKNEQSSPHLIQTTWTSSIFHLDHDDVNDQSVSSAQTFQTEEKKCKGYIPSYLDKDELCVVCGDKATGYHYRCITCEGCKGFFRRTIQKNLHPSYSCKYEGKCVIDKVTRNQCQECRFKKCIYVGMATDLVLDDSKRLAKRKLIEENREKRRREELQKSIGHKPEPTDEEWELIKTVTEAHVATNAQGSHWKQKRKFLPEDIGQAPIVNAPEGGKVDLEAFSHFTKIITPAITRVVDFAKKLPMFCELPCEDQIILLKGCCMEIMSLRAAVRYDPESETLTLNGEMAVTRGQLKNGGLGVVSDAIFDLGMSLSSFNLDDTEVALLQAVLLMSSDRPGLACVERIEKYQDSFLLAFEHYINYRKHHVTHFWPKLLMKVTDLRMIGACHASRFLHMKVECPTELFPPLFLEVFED
# Vitamin D3 receptor (Homo sapiens), sequence (P11473 whole entry, looked up): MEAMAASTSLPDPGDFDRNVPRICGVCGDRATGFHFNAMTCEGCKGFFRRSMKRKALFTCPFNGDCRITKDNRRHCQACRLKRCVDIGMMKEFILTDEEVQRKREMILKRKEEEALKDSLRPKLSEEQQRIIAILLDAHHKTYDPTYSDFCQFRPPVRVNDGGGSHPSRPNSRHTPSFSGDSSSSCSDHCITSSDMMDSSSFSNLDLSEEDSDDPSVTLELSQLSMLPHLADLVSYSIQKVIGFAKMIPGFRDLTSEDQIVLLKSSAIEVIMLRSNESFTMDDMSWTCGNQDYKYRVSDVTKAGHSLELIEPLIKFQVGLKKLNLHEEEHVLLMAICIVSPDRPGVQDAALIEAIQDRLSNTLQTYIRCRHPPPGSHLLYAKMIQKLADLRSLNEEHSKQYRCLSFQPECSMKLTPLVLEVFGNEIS
structure (smiles),measurement,setting,value
CC(O)C(=O)O (stereo not given),Potency,[1],inactive
same,outcome,[2],inactive
same,max response,[3],-16.3%
same,outcome,[4],inactive
same,outcome,[5],inactive
same,max response,[6],7.59%
same,max response,[7],2.3% (inactive)
same,activity change % (negative = inhibition),[8],-8.09% (inactive)
same,Potency,[9],inactive
same,Potency,[10],inactive
CCOc1ccc2nc3cc(N)ccc3c(N)c2c1,Potency,[9],inactive
COc1cccc2c1C(=O)c1c(O)c3c(c(O)c1C2=O)C[C@@](O)(C(=O)CO)C[C@@H]3O[C@H]1C[C@H](N)[C@H](O)[C@H](C)O1,outcome,[2],inactive
same,outcome,[5],inactive
same,max response,[6],-19.8%
same,Potency,[7],2 µM (active)
same,Potency,[8],5.62 µM (active) and 4.47 µM (active)
same,Potency,[9],inactive
C=CCc1ccc(O)c(OC)c1,max response,[3],-13.4% and -16.3%
same,outcome,[4],inactive
same,max response,[6],-4.42% and -7.03%
same,max response,[7],-1.42% (inactive) and -1.33% (inactive)
same,Potency,[9],inactive
same,Potency,[10],inactive
CC(C)C[C@H]1C(=O)N2CCC[C@H]2[C@]2(O)O[C@](NC(=O)[C@@H]3C=C4c5cccc6[nH]c(Br)c(c56)C[C@H]4N(C)C3)(C(C)C)C(=O)N12,Potency,[9],inactive
CCCCC(CC)CN=C(N)NC(N)=NCCCCCCN=C(N)NC(N)=NCC(CC)CCCC (stereo not given),Potency,[9],inactive
same,Potency,[10],inactive
CC(C)=CCC1C(=O)N(c2ccccc2)N(c2ccccc2)C1=O,Potency,[9],inactive
same,Potency,[10],inactive
NC(=O)C(=O)N/N=C/c1ccc([N+](=O)[O-])o1,Potency,[9],inactive
same,Potency,[10],inactive
CC(C)(C(=O)c1cccnc1)c1cccnc1,Potency,[9],inactive
same,Potency,[10],inactive
CNCCC=C1c2ccccc2CCc2ccccc21,Potency,[9],7.94 µM (active)
same,Potency,[10],inactive
OCc1ccccc1O,Potency,[9],inactive
same,Potency,[10],inactive
Cc1c(F)c(N2CCNC(C)C2)cc2c1c(=O)c(C(=O)O)cn2C1CC1 (stereo not given),Potency,[9],inactive
same,Potency,[10],inactive
CCCCc1nc(Cl)c(CO)n1Cc1ccc(-c2ccccc2-c2nn[nH]n2)cc1,Potency,[9],inactive
same,Potency,[10],inactive
Oc1ccc(Cl)c2cccnc12,Potency,[9],inactive
same,Potency,[10],inactive
CC(=O)N(O)CCCCCNC(=O)CCC(=O)N(O)CCCCCNC(=O)CCC(=O)N(O)CCCCCN,Potency,[9],inactive
same,Potency,[10],inactive
C[C@@H](CN(C)C)CN1c2ccccc2Sc2ccccc21,Potency,[9],6.31 µM (active)
same,Potency,[10],inactive
O=C(OCCOCCO)c1ccccc1Nc1cccc(C(F)(F)F)c1,Potency,[9],inactive
same,Potency,[10],inactive
CCn1cc(C(=O)O)c(=O)c2cnc(N3CCCC3)nc21,Potency,[9],inactive
same,Potency,[10],inactive
CCOC(=O)/C=C(C)/C=C/C=C(C)/C=C/c1c(C)cc(OC)c(C)c1C,Potency,[9],inactive
same,Potency,[10],inactive
O=C1[C@H]2CCCC[C@H]2C(=O)N1CCCCN1CCN(c2nsc3ccccc23)CC1,Potency,[9],5.01 µM (active)
same,Potency,[10],inactive
CCCCCCCCCCOCC(O)CN (stereo not given),Potency,[9],25.1 µM (active)
same,Potency,[10],inactive
CC(=O)c1ccc2c(c1)N(CCCN1CCC(CCO)CC1)c1ccccc1S2,Potency,[9],1.26 µM (active)
same,Potency,[10],inactive
Oc1c(I)cc(I)c2cccnc12,Potency,[9],inactive
same,Potency,[10],inactive
CCOc1ccc(NC(=O)CC(C)O)cc1 (stereo not given),Potency,[9],inactive
same,Potency,[10],inactive
COc1cc(OC)cc(OC)c1,Potency,[9],inactive
same,Potency,[10],inactive
CCCn1c(=O)[nH]c(=O)c2[nH]cnc21,Potency,[9],inactive
same,Potency,[10],inactive
Cc1cc(N)c2cc(NC(=O)Nc3ccc4nc(C)cc(N)c4c3)ccc2n1,Potency,[9],inactive
same,Potency,[10],inactive
CC(=O)Nc1c(I)cc(I)c(C(=O)O)c1I,Potency,[9],inactive
same,Potency,[10],inactive
CN(C)CCOc1ccccc1Cc1ccccc1,Potency,[9],3.55 µM (active)
same,Potency,[10],inactive
CN1CCN(CCCN2c3ccccc3Sc3ccc(S(=O)(=O)N(C)C)cc32)CC1,Potency,[9],6.31 µM (active)
same,Potency,[10],inactive
CCN(CC)CCOC(=O)C(c1ccccc1)C1CCCCC1 (stereo not given),Potency,[9],12.6 µM (active)
same,Potency,[10],inactive
C[C@@H]1C(=O)NC2=Nc3cccc(Cl)c3CN21,Potency,[9],inactive
same,Potency,[10],inactive
NCCC(O)(P(=O)(O)O)P(=O)(O)O,Potency,[9],inactive
same,Potency,[10],inactive
Nc1ccc(C(=O)Nc2ccccc2N)cc1,Potency,[9],inactive
same,Potency,[10],inactive
CCOC(=O)OC(C)OC1=C(C(=O)Nc2ccccn2)N(C)S(=O)(=O)c2ccccc21 (stereo not given),Potency,[9],inactive
same,Potency,[10],inactive
N[C@H](CO)C(=O)O,Potency,[9],inactive
same,Potency,[10],inactive
CN(C)CC/C=C1\c2ccccc2Sc2ccc(Cl)cc21,Potency,[9],8.91 µM (active)
same,Potency,[10],inactive
CCCCN1CCCC1C(=O)Nc1c(C)cc(C)cc1C (stereo not given),Potency,[9],inactive
same,Potency,[10],inactive
C[N+]1(CCCCC[N+]2(C)CCCC2)CCCC1,Potency,[9],inactive
same,Potency,[10],inactive
CN1CCN(C(c2ccccc2)c2ccccc2)CC1,Potency,[9],inactive
same,Potency,[10],inactive
CC(Cc1cccc(C(F)(F)F)c1)NCCOC(=O)c1ccccc1 (stereo not given),Potency,[9],10 µM (active)
same,Potency,[10],inactive
C#C[C@]1(O)CC[C@H]2[C@@H]3CCc4cc(OC5CCCC5)ccc4[C@H]3CC[C@@]21C,Potency,[9],inactive
same,Potency,[10],inactive
CCN(CC)CCNC(=O)COc1ccc(Cl)cc1,Potency,[9],14.1 µM (active)
same,Potency,[10],inactive
CCN(CC)C(=O)/C(C#N)=C/c1cc(O)c(O)c([N+](=O)[O-])c1,Potency,[9],inactive
same,Potency,[10],inactive
c1ccc(-c2ccc(C(c3ccccc3)n3ccnc3)cc2)cc1 (stereo not given),Potency,[9],12.6 µM (active)
same,Potency,[10],inactive
CC1(C)CCC(NC(=O)[C@@H](N)CCC(=O)O)CC1,Potency,[9],inactive
same,Potency,[10],inactive
OC(CCN1CCCCC1)(c1ccccc1)c1ccccc1,Potency,[9],14.1 µM (active)
same,Potency,[10],inactive
CCCCOc1ccc(C(=O)CCN2CCCCC2)cc1,Potency,[9],10 µM (active)
same,Potency,[10],inactive
O=c1c(-c2ccccc2)c1-c1ccccc1,Potency,[9],inactive
same,Potency,[10],inactive
Cc1c(N(C)CS(=O)(=O)O)c(=O)n(-c2ccccc2)n1C,Potency,[9],inactive
same,Potency,[10],inactive
O=C(CCCN1CCC(O)(c2ccc(Br)cc2)CC1)c1ccc(F)cc1,Potency,[9],0.126 µM (active)
same,Potency,[10],inactive
CCCCOc1cc(C(=O)NCCN(CC)CC)c2ccccc2n1,Potency,[9],4.47 µM (active)
same,Potency,[10],inactive
C[C@]12CCC(=O)C=C1CC[C@H]1[C@@H]3CC[C@](O)(C(=O)CO)[C@@]3(C)C[C@H](O)[C@@]12F,Potency,[9],inactive
same,Potency,[10],inactive
